Assays:
Assay in all cases: Spec-seq (EMSA and sequencing of bound and unbound bands); 100 nM BATFx-JUNB, 1 uM dsDNA library, 50 mM K acetate, 20 mM Tris-acetate, 10 mM Mg acetate, 100 ug/ml BSA, pH 7.9, 10% glycerol, 30 min on ice; native 9% PAGE at 4 C; low values mean tight binding
Settings in all cases: protein: recombinant;recombinant; tags: N-terminal mCherry-TEV, cleaved off;C-terminal 6His; copies: 1;1; dsDNA, one strand shown
BATF;JUNB = target: T1, BATF;JUNB (human;human, UniProt Q16520;P17275 1-125;148-347, |)
T1 sequence 1: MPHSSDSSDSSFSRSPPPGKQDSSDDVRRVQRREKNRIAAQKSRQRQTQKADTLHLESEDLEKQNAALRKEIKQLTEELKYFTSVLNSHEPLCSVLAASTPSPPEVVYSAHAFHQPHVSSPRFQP
T1 sequence 2: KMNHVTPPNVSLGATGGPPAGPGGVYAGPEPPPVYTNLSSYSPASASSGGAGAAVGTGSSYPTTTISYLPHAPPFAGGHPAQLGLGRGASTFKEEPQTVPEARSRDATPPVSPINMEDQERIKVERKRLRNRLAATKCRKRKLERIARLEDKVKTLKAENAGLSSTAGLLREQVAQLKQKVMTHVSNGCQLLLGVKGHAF
Method in brief: (§1)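 The protein, at 100 nM, was incubated with 1 μM double-stranded degenerate DNA library for 30 min on ice in NEB Cutsmart buffer with 10% glycerol, then resolved by native 9% PAGE at 4 °C. Excised bound and unbound bands were PCR-barcoded and Illumina-sequenced, and each sequence's relative binding energy in kT is −ln of its bound/unbound read-count ratio.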

BATF2 (bZIP);JUNB = target: T2, BATF2 (bZIP);JUNB (human;human, UniProt Q8N1L9;P17275 1-142;148-347, |)
T2 sequence 1: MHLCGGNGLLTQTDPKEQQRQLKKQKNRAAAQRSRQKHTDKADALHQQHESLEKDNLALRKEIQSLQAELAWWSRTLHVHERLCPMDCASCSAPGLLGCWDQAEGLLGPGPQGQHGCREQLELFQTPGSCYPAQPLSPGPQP
T2 sequence 2: T1 sequence 2
Method in brief: as §1

BATF3;JUNB = target: T3, BATF3;JUNB (human;human, UniProt Q9NR55;P17275 1-127;148-347, |)
T3 sequence 1: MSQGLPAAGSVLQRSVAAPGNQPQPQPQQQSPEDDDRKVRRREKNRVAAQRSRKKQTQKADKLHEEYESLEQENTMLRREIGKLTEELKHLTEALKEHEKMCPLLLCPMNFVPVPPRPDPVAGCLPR
T3 sequence 2: T1 sequence 2
Method in brief: as §1

Sequence | binding signal (BATF;JUNB) | binding signal (BATF2 (bZIP);JUNB) | binding signal (BATF3;JUNB)
GATAGTCTCATTTTCACCCCGTGAAATGACTAAATTGTTCCATTACAGTATCTGT | -0.125 kT | 0.513 kT | 0.0877 kT
GATAGTCTCATTTTCACCCCGTGAAATTGTGTCATTGTTCCATTACAGTATCTGT | -0.292 kT | -0.0836 kT | -0.677 kT
GATAGTCTCATTTTCACCCCGTGAAATGACTGACTTGTTCCATTACAGTATCTGT | -0.088 kT | 0.456 kT | 0.305 kT
GATAGTCTCATTTTCACCCCGTGAAATTACGTCATTGTTCCATTACAGTATCTGT | -0.943 kT | -1.14 kT | -1.82 kT
GATAGTCTCATTTTCACCCCGTGAAATGACGTCGTTGTTCCATTACAGTATCTGT | -0.291 kT | 0.27 kT | -0.759 kT
GATAGTCTCATTTTCACCCCGTGAAATGTCGTCATTGTTCCATTACAGTATCTGT | -0.357 kT | -0.113 kT | -0.976 kT
GATAGTCTCATTTTCACCCCGTGAAATGACTTAATTGTTCCATTACAGTATCTGT | -0.138 kT | 0.212 kT | -0.344 kT
GATAGTCTCATTTTCACCCCGTGAAATGACTGAATTGTTCCATTACAGTATCTGT | -0.087 kT | 0.382 kT | 0.179 kT
GATAGTCTCATTTTCACCCCGTGAAATGGCTCATTTGTTCCATTACAGTATCTGT | 0.393 kT | 1.11 kT | 0.838 kT
GATAGTCTCATTTTCACCCCGTGAAATTGCGTCATTGTTCCATTACAGTATCTGT | -0.89 kT | -0.761 kT | -1.72 kT
GATAGTCTCATTTTCACCCCGTGAAATGACGACATTGTTCCATTACAGTATCTGT | -0.298 kT | 0.288 kT | -0.606 kT
GATAGTCTCATTTTCACCCCGTGAAATGTGTCATTTGTTCCATTACAGTATCTGT | -0.52 kT | -0.022 kT | -0.44 kT
GATAGTCTCATTTTCACCCCGTGAAATGACCCACTTGTTCCATTACAGTATCTGT | 0.593 kT | 1.04 kT | 0.927 kT
GATAGTCTCATTTTCACCCCGTGAAATGAGGCATTTGTTCCATTACAGTATCTGT | 0.568 kT | 1.08 kT | 0.744 kT
GATAGTCTCATTTTCACCCCGTGAAATGAGGCACTTGTTCCATTACAGTATCTGT | 0.813 kT | 1.32 kT | 1.29 kT
GATAGTCTCATTTTCACCCCGTGAAATGACTCTCTTGTTCCATTACAGTATCTGT | 0.11 kT | 0.738 kT | 0.694 kT
GATAGTCTCATTTTCACCCCGTGAAATGACGCAGTTGTTCCATTACAGTATCTGT | -0.301 kT | 0.363 kT | -0.216 kT
GATAGTCTCATTTTCACCCCGTGAAAGGACTCATTTGTTCCATTACAGTATCTGT | 0.219 kT | 0.9 kT | 0.665 kT
GATAGTCTCATTTTCACCCCGTGAAAGTGCGTCATTGTTCCATTACAGTATCTGT | -0.695 kT | -0.267 kT | -0.851 kT
GATAGTCTCATTTTCACCCCGTGAAATGACGTAATTGTTCCATTACAGTATCTGT | -0.759 kT | -0.891 kT | -1.44 kT
GATAGTCTCATTTTCACCCCGTGAAATGAGTCTATTGTTCCATTACAGTATCTGT | -0.119 kT | 1.33 kT | 0.647 kT
GATAGTCTCATTTTCACCCCGTGAAATAACTCATTTGTTCCATTACAGTATCTGT | -0.0626 kT | 0.612 kT | 0.332 kT
GATAGTCTCATTTTCACCCCGTGAAATGACTCCTTTGTTCCATTACAGTATCTGT | 0.0649 kT | 0.734 kT | 0.584 kT
GATAGTCTCATTTTCACCCCGTGAAATGAGCCATTTGTTCCATTACAGTATCTGT | 0.392 kT | 1.26 kT | 0.914 kT
GATAGTCTCATTTTCACCCCGTGAAATGAGACAATTGTTCCATTACAGTATCTGT | 0.693 kT | 1.52 kT | 0.853 kT

Sequence | binding signal (BATF;JUNB) | binding signal (BATF2 (bZIP);JUNB) | binding signal (BATF3;JUNB)
GATAGTCTCATTTTCACCCCGTGAAATCAGTCATTTGTTCCATTACAGTATCTGT | -0.312 kT | 0.249 kT | -0.231 kT
GATAGTCTCATTTTCACCCCGTGAAAATCAGTCATTGTTCCATTACAGTATCTGT | -0.547 kT | 0.0501 kT | -0.272 kT
GATAGTCTCATTTTCACCCCGTGAAATGAGTCACTTGTTCCATTACAGTATCTGT | -0.822 kT | -0.342 kT | -1.03 kT
GATAGTCTCATTTTCACCCCGTGAAAACGAGTCATTGTTCCATTACAGTATCTGT | -0.809 kT | -0.0168 kT | -0.328 kT
GATAGTCTCATTTTCACCCCGTGAAATGAGTAAATTGTTCCATTACAGTATCTGT | -0.0981 kT | 0.684 kT | 0.363 kT
GATAGTCTCATTTTCACCCCGTGAAATGAATCATTTGTTCCATTACAGTATCTGT | -0.738 kT | -0.323 kT | -0.732 kT
GATAGTCTCATTTTCACCCCGTGAAATGAGTGACTTGTTCCATTACAGTATCTGT | 0.0645 kT | 0.827 kT | 0.384 kT
GATAGTCTCATTTTCACCCCGTGAAATGACTCTGTTGTTCCATTACAGTATCTGT | -0.0517 kT | 0.667 kT | 0.481 kT
GATAGTCTCATTTTCACCCCGTGAAAATAAGTCATTGTTCCATTACAGTATCTGT | -0.448 kT | -0.0249 kT | -0.395 kT
GATAGTCTCATTTTCACCCCGTGAAATGACTAAGTTGTTCCATTACAGTATCTGT | -0.456 kT | 0.286 kT | -0.104 kT
GATAGTCTCATTTTCACCCCGTGAAATGACTTATTTGTTCCATTACAGTATCTGT | -0.08 kT | 0.489 kT | 0.185 kT
GATAGTCTCATTTTCACCCCGTGAAATGACTCGCTTGTTCCATTACAGTATCTGT | -0.141 kT | 0.667 kT | 0.378 kT
GATAGTCTCATTTTCACCCCGTGAAAAGACTCATTTGTTCCATTACAGTATCTGT | 0.016 kT | 0.734 kT | 0.446 kT
GATAGTCTCATTTTCACCCCGTGAAATGACTAATTTGTTCCATTACAGTATCTGT | -0.506 kT | 0.0427 kT | -0.424 kT
GATAGTCTCATTTTCACCCCGTGAAATTAAGTCATTGTTCCATTACAGTATCTGT | -0.398 kT | -0.048 kT | -0.719 kT
GATAGTCTCATTTTCACCCCGTGAAATGACACATTTGTTCCATTACAGTATCTGT | -0.137 kT | 0.424 kT | 0.0792 kT
GATAGTCTCATTTTCACCCCGTGAAATGAGTCCTTTGTTCCATTACAGTATCTGT | 0.17 kT | 1.09 kT | 0.708 kT
GATAGTCTCATTTTCACCCCGTGAAATGACGCCATTGTTCCATTACAGTATCTGT | -0.429 kT | 0.257 kT | -0.802 kT
GATAGTCTCATTTTCACCCCGTGAAAGTTAGTCATTGTTCCATTACAGTATCTGT | -0.763 kT | -0.0778 kT | -0.656 kT
GATAGTCTCATTTTCACCCCGTGAAATGGAGTCATTGTTCCATTACAGTATCTGT | -0.329 kT | 0.239 kT | -0.305 kT
GATAGTCTCATTTTCACCCCGTGAAATGAGTCGGTTGTTCCATTACAGTATCTGT | 0.0858 kT | 1.07 kT | 0.619 kT
GATAGTCTCATTTTCACCCCGTGAAATCGAGTCATTGTTCCATTACAGTATCTGT | -0.54 kT | 0.0512 kT | -0.401 kT
GATAGTCTCATTTTCACCCCGTGAAATGACCCAGTTGTTCCATTACAGTATCTGT | 0.583 kT | 1.09 kT | 1.02 kT
GATAGTCTCATTTTCACCCCGTGAAAATGTGTCATTGTTCCATTACAGTATCTGT | -0.713 kT | -0.258 kT | -0.757 kT
GATAGTCTCATTTTCACCCCGTGAAATGACACAGTTGTTCCATTACAGTATCTGT | 0.189 kT | 0.717 kT | 0.492 kT
